Test results from PubChem BioAssay (NCATS).
Inconclusive results are not listed. Where a call stands in place of a potency, no number is given. Unmarked numbers belong to inactive results. Active and inactive are the calls of the source. Calls follow the shape of the dose curve; as a rule, active = well fitted cell-killing curve with a large enough effect; inconclusive = small, poorly fitted or top-dose-only effect, or effect the other way; inactive = no such curve, though single readings can be large or run the other way.

What was measured:
[1] = Viability qHTS for spleen associated tyrosine kinase inhibitor (SYKi) naive MV4-11 cells (AID 1963823); also: nearly all actives have a fitted effect of over 40% in size
Method in brief: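 CellTiter-Glo luminescence, 10 min room-temperature incubation, gave viability. Cells: naive MV4-11 (500/well), treated 72 hr at 37 C, 5% CO2.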

[2] = Viability qHTS for spleen associated tyrosine kinase inhibitor (SYKi) drug resistant MV4-11 cells (AID 1963824); also: nearly all actives have a fitted effect of over 35% in size
Method in brief: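 SYK-inhibitor-resistant MV4-11 AML cells were seeded at 500 per well onto compound and cultured 72 hours (37 °C, 5% CO2). CellTiter-Glo was then added, and after 10 min at room temperature, luminescence gave viability.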
Potency is read from the fitted curve at half-maximal effect.

| Structure (SMILES) | Potency [1] | Potency [2] | viability (% of control) [1] | viability, % of control [2] |
| --- | --- | --- | --- | --- |
| COc1cc(N2CCOCC2)ccc1Nc1ncc(F)c(Nc2ccccc2NS(C)(=O)=O)n1 | 1.64 µM (active) | 2.59 µM (active) | – | – |
| O=C1C[C@]23C=CCN4CCC5c6cc7c(cc6N1[C@@]5(CC2)C43)OCO7 (stereo not given in full) | 10.1 µM (active) | 14.3 µM (active) | – | – |
| O=C(/C=C/c1ccccc1O)O[C@@H]1O[C@H](CO)[C@@H](O)[C@H](O)[C@H]1O | inactive | inactive | – | – |
| CN(C)CCCCCCNC(=O)c1cccc(-c2cc(O)c3ncccc3c2)c1 | 2.59 µM (active) | 3.26 µM (active) | – | – |
| CCC/C=C1\OC(=O)C2=C1CCC(O)C2O (stereo not given) | inactive | inactive | – | – |
| CC1COC(Nc2ccc3ncnc(Nc4ccc(OCc5nccs5)c(Cl)c4)c3c2)=N1 (stereo not given) | 9.2 µM (active) | 9.2 µM (active) | – | – |
| CC1CCC2(OC1)OC1CC3C4CC=C5CC(O)CC(O[C@@H]6OC[C@@H](O)[C@H](O)[C@H]6O)C5(C)C4CCC3(C)C1(O)C2C (stereo not given in full) | inactive | inactive | – | – |
| COc1cc(C2CC(=O)Nc3c2cc(Br)c2ccccc32)cc(OC)c1OC (stereo not given) | inactive | inactive | – | – |
| CCCCc1nc(Cl)c(CO)n1Cc1ccc(-c2ccccc2-c2nnn[nH]2)cc1 | inactive | inactive | – | – |
| C[C@H]1CC(=O)Nc2cccc(-c3cnn(C(C)(C)C)c3)c2N1 | inactive | inactive | – | – |
| C/C(=N\N=C(N)N)c1ccc(NC(=O)Nc2ccc(/C(C)=N/N=C(N)N)cc2)cc1 | 2.06 µM (active) | 0.731 µM (active) | – | – |
| CC(=O)O[C@H]1CC[C@@]2(CI)C(=CC[C@@H]3[C@@H]2CC[C@]2(C)[C@@H]([C@H](C)CCCC(C)C)CC[C@@H]32)C1 | – | – | 88.4% [at 9.25 µM] | 83% [at 9.25 µM] |
| O=C(/C=C/c1ccc(O)cc1)c1ccc(O)cc1O | 18.6 µM (active) | 11.8 µM (active) | – | – |
| N#C/C(=C(/N)Sc1ccc(N)cc1)c1ccccc1C(F)(F)F | 10.5 µM (active) | 7.42 µM (active) | – | – |
| COc1cccc(C(=O)NCCNc2nc3cc(C)cc(C)c3cc2C#N)c1 | inactive | inactive | – | – |
| CCC(=O)OCC(=O)[C@@]1(OC(=O)CC)[C@@H](C)C[C@H]2[C@@H]3CCC4=CC(=O)C=C[C@]4(C)[C@@]3(F)[C@@H](O)C[C@@]21C | 18.4 µM (active) | 20.6 µM (active) | – | – |
| CC(C)(OC1OC(CO)C(O)C(O)C1O)C1CCC(O)(CO)C2CC(=O)C(C)(O)C2C1 (stereo not given) | inactive | inactive | – | – |
| CNC(=O)c1ccc2c(c1)CCO[C@H]2CCN1CCN(c2ccc(C(N)=O)cc2)CC1 | inactive | inactive | – | – |
| CC1=C(C)C(=O)OC(C(C)(O)C2CCC3C4CC=C5CC(OC6OC(COC7OC(CO)C(O)C(O)C7O)C(O)C(O)C6O)CC(O)C5(C)C4CCC32C)C1 (stereo not given) | inactive | inactive | – | – |
| C=C1C[C@]23C[C@H]1CC[C@H]2[C@@]12C=C[C@H](O)[C@@](C)(C(=O)O1)[C@H]2[C@@H]3C(=O)O | inactive | inactive | – | – |
| C=C1C(=O)OC2CC3(C)C(O)C(=O)C=C(C)C3CC12 (stereo not given) | 23.1 µM (active) | 7.31 µM (active) | – | – |
| CC(=O)N[C@@H](Cc1c[nH]c2ccccc12)C(=O)N[C@@H](CCC(=O)O)C(=O)N[C@@H](Cc1cnc[nH]1)C(=O)N[C@@H](CC(=O)O)C(=O)Nc1ccc2c(C(F)(F)F)cc(=O)oc2c1 | inactive | inactive | – | – |
| C=CC(C)(C)C12C=C(OC)C(=O)N3C(C(C)C)C(=O)NC31N(OC)c1ccccc12 (stereo not given) | inactive | 7.09 µM (active) | – | – |
| COC(=O)C1=CO[C@@H](O[C@@H]2O[C@H](CO)[C@@H](O)[C@H](O)[C@H]2O)[C@@H]2C(CO)=CC[C@H]12 | inactive | inactive | – | – |
| O=C(CCCCCCC(=O)Nc1ccc(C2OC(CSc3nc(-c4ccccc4)c(-c4ccccc4)o3)CC(c3ccc(CO)cc3)O2)cc1)NO (stereo not given) | 7.31 µM (active) | 9.2 µM (active) | – | – |

| Structure (SMILES) | Potency [1] | Potency [2] | viability (% of control) [1] | viability, % of control [2] |
| --- | --- | --- | --- | --- |
| CC1(C)CC2C=C(C(=O)O)C3COC(=O)C(O)(CO)C23C1 (stereo not given) | inactive | inactive | – | – |
| COC1=CC(=O)O/C1=C(/OC)[C@@H]1O[C@H]1c1ccccc1 | 23.1 µM (active) | 10.3 µM (active) | – | – |
| CC1CCC2C(=CCC(O)C2(C)C)C1(C)Cc1c(O)cc(CO)c(C=O)c1O (stereo not given) | 10.1 µM (active) | 7.18 µM (active) | – | – |
| CC(C)COc1ccc(CNC(=O)N(Cc2ccc(F)cc2)C2CCN(C)CC2)cc1 | 18.4 µM (active) | 13 µM (active) | – | – |
| CN(C)Cc1ccc(-c2cnn3c(-c4cccc(NC(=O)c5cccc(C(F)(F)F)c5)c4)ccnc23)cc1 | 2.91 µM (active) | 3.66 µM (active) | – | – |
| C[C@@H]1O[C@@H](O[C@H]2[C@H](O[C@H]3CC[C@@]4(C)C(CC[C@]5(C)C4CC=C4C6CC(C)(C)CC[C@]6(C(=O)O[C@@H]6O[C@H](CO[C@@H]7O[C@H](CO)[C@@H](O[C@@H]8O[C@@H](C)[C@H](O)[C@@H](O)[C@H]8O)[C@H](O)[C@H]7O)[C@@H](O)[C@H](O)[C@H]6O)CC[C@]45C)[C@]3(C)CO)OC[C@H](O)[C@@H]2O)[C@H](O)[C@H](O)[C@H]1O (stereo not given in full) | – | – | 69.6% [at 9.25 µM] | 88.1% [at 9.25 µM] |
| O=C(Cc1ccc(-c2ccccc2)cc1)NC1CCC1 | inactive | inactive | – | – |
| CC(=O)O[C@@H]1[C@@H](O)[C@H](C)O[C@@H](O[C@H]2[C@@H]3C=CO[C@@H](O[C@@H]4O[C@H](CO)[C@@H](O)[C@H](O)[C@H]4O)[C@@H]3[C@@]3(CO)O[C@@H]23)[C@@H]1OC(=O)/C=C/c1ccccc1 | inactive | inactive | – | – |
| O=C(Nc1ccccc1)N1CCN(c2nc(-c3ccccc3)ns2)CC1 | 14.6 µM (active) | 16.4 µM (active) | – | – |
| CC1OC(OC2C(O)C(C(=O)O)OC(OC3CCC4(C)C(CCC5(C)C4C=CC4=C6CC(C)(C)CC(O)C6(C)CCC45C)C3(C)C)C2OC2OCC(O)C(O)C2O)C(O)C(O)C1O (stereo not given) | – | – | 89.1% [at 9.25 µM] | 97.4% [at 9.25 µM] |
| CC1(O)CC(O)C2(O)C=COC(O[C@@H]3O[C@H](CO)[C@@H](O)[C@H](O)[C@H]3O)C12 (stereo not given in full) | inactive | inactive | – | – |
| C[C@]12CCC[C@](C)(C(=O)O)C1CCC13C=C(CO)C(CCC12)C3 (stereo not given in full) | inactive | inactive | – | – |
| CCC(=O)c1cc(-c2ccc(Cl)cc2)n(-c2ccc(S(N)(=O)=O)cc2)c1C | 20.6 µM (active) | 16.4 µM (active) | – | – |
| CC(=O)C=C=C1C(C)(C)CC(O[C@@H]2O[C@H](CO)[C@@H](O)[C@H](O)[C@H]2O)CC1(C)O (stereo not given in full) | inactive | inactive | – | – |
| C=C1C(O)C[C@@H]2C(C(=O)O)=CO[C@@H](O[C@@H]3O[C@H](CO)[C@@H](O)[C@H](O)[C@H]3OC(=O)c3ccc(O)cc3)[C@H]12 (stereo not given in full) | inactive | inactive | – | – |
| COc1cc(O)cc(C)c1C(=O)O[C@H]1[C@@H](O)[C@@H](n2ccc(=O)[nH]c2=O)O[C@@H]1CO | inactive | inactive | – | – |
| COc1ccc(C(=O)O[C@H]2C=COC=C3C=C4C(=O)N(C)C(=S)C(=O)N4[C@@H]32)cc1Oc1cc(C=O)ccc1O | 2.82 µM (active) | 2.24 µM (active) | – | – |
| COc1ccc(C(O)C(C)OC2OC(CO)C(O)C(O)C2O)cc1 (stereo not given) | inactive | inactive | – | – |
| CC/C=C\CCO[C@@H]1O[C@H](CO)[C@@H](O)[C@H](O)[C@H]1O | inactive | inactive | – | – |
| C[C@H]1CC[C@H]2[C@@H](C=C[C@@](C)(O)[C@]2(C)C(=O)CCO)C1 | inactive | inactive | – | – |
| CC(C)c1cc2c(c(O)c1O[C@@H]1O[C@H](CO)[C@@H](O)[C@H](O)[C@H]1O)CC1(O)CCC(O)C(C)(C)C1CC2 (stereo not given in full) | inactive | inactive | – | – |
| CC(C)C1CCC(C(=O)N[C@@H](Cc2ccccc2)C(=O)O)CC1 (stereo not given in full) | inactive | inactive | – | – |
| CC1=CC(=O)CC(C)(C)[C@H]1/C=C/C(CO)O[C@@H]1O[C@H](CO)[C@@H](O)[C@H](O)[C@H]1O (stereo not given in full) | inactive | inactive | – | – |
| CC1(C)CC[C@]2(C(=O)O[C@@H]3O[C@H](CO)[C@@H](O)[C@H](O)[C@H]3O)CC[C@]3(C)C(=CCC4[C@@]5(C)CC[C@H](O[C@@H]6O[C@H](C(=O)O)[C@@H](O)[C@H](O)[C@H]6O)C(C)(C)C5CC[C@]43C)C2C1 (stereo not given in full) | – | – | 91.3% [at 9.25 µM] | 98% [at 9.25 µM] |
| C[C@@H]1CC[C@]2(C(=O)O[C@@H]3O[C@H](CO)[C@@H](O)[C@H](O)[C@H]3O)CC[C@]3(C)C(=CCC4[C@@]5(C)C[C@@H](O)[C@H](O)[C@](C)(C(=O)O)C5CC[C@]43C)[C@@H]2[C@]1(C)O (stereo not given in full) | inactive | inactive | – | – |
